# Results taken from paper PMC5540273 (PLoS ONE, 2017).
# Columns and labels:
# Settings in all cases: concentration: 1 μM,replicates: in singlicate; n = 1
# CAMK1 = test system: CAMK1
# CAMK2A = test system: CAMK2A
# CAMK2B = test system: CAMK2B
# CAMK2D = test system: CAMK2D
# CAMK2G = test system: CAMK2G
# CAMK4 = test system: CAMK4
# CAMKK1 = test system: CAMKK1
# CAMKK2 = test system: CAMKK2
# CASK = test system: CASK
# CDC2L1 = test system: T1, CDC2L1
# T1 construct: gene CDK11B
# 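Further: KINOMEscan kinase panel screen.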
Compound,%Inh (CAMK1) [%],%Inh (CAMK2A) [%],%Inh (CAMK2B) [%],%Inh (CAMK2D) [%],%Inh (CAMK2G) [%],%Inh (CAMK4) [%],%Inh (CAMKK1) [%],%Inh (CAMKK2) [%],%Inh (CASK) [%],%Inh (CDC2L1) [%]
Cl.c1ccc(Oc2ccc(Nc3ccnc4cc(-c5ccc(CN6CCNCC6)o5)ccc34)cc2)nc1 [GW567142],29,0,0,3,0,0,0,0,0,0
Cc1nnc(-c2ccc3occ(-c4ccc(S(C)=O)cc4)c3n2)o1 (stereo not shown),3,0,0,0,0,0,6,11,0,0
C[C@@H](Oc1cc(-n2cnc3ccc(-c4ccncc4)cc32)sc1C(N)=O)c1ccccc1Cl [GSK483724],40,15,0,31,37,0,34,59,14,0
Cc1n[nH]c2cc(Nc3ccnc(Nc4cccc(CN5CCOCC5)c4)n3)ccc12 [GW682569],43,0,0,5,0,0,21,13,0,7
CNC(=O)c1ccccc1Nc1nc(Nc2cccc(CS(C)(=O)=O)c2)ncc1C.O=CO [GSK1520489],76,1,0,16,34,0,88,91.2,59,0
CS(=O)(=O)Nc1ccc(-c2ccnc3[nH]ccc23)cc1 [GSK993273],36,6,7,16,24,0,8,0,21,0
O=C1NCCc2[nH]c(-c3ccncc3)cc21,13,9,10,0,0,0,0,0,0,0
CCn1c(-c2nonc2N)nc2cncc(Br)c21 [SB-738004],14,27,29,27,14,0,25,17,29,0
COc1cccc(C2=C(Nc3cccc(Cl)c3)C(=O)NC2=O)c1 [SB-341556],1,22,0,14,27,0,3,4,43,0
Nc1nccc(-c2ccc3c(N)n[nH]c3c2)n1 [GSK1034945],11,0,5,0,0,0,1,8,6,0
Cn1ccc2ncnc(Oc3ccc(NC(=O)Nc4cncc(C(F)(F)F)c4)c(Cl)c3)c21,0,0,0,0,0,0,0,14,0,0
Cn1ccc2ncnc(Oc3ccc(NC(=O)Nc4ccnc(C(F)(F)F)c4)c(Cl)c3)c21,0,0,0,13,25,0,13,7,0,0
Cc1ccc(Nc2ccnc(Nc3ccc4c(c3)CS(=O)(=O)C4)n2)cc1O.Cl [GW579362],62,0,0,29,42,0,24,31,12,44
COC(=O)c1cccc(NC(=O)NC2CCN(c3ccnc(NCc4ccc(F)cc4)n3)CC2)c1 [GSK1379860],0,0,0,0,1,0,0,0,0,0
O=C(Nc1n[nH]c2cc(-c3ccco3)ccc12)C1CC1 [SB-737447],5,39,34,3,4,0,4,5,17,0
CN1CCN(CCCNc2nccc(-c3c(-c4ccc(F)cc4)nn4cc(C(N)=O)ccc34)n2)CC1 [GW622475],31,0,0,21,37,0,11,30,3,6
CC(=O)Nc1ccc(-c2cc3ncnc(SCC(=O)O)c3s2)cc1,0,55,58,21,18,23,90.6,92.3,8,9

Compound,%Inh (CAMK1) [%],%Inh (CAMK2A) [%],%Inh (CAMK2B) [%],%Inh (CAMK2D) [%],%Inh (CAMK2G) [%],%Inh (CAMK4) [%],%Inh (CAMKK1) [%],%Inh (CAMKK2) [%],%Inh (CASK) [%],%Inh (CDC2L1) [%]
COc1cc2ncn(-c3cc(OCC4CCCCC4)c(C(N)=O)s3)c2cc1OC [GSK204559],13,0,0,5,33,0,12,26,19,0
CCNCC(Cc1ccccc1)NC(=O)c1cc(Br)c(-c2ccnc3[nH]ccc23)s1.Cl.Cl (stereo not shown) [GSK1383280],41,0,0,23,34,21,19,25,0,16
C[C@@H]1CCN(C(=O)N2CCCC2)C[C@@H]1N(C)c1ncnc2[nH]ccc12,5,2,0,12,14,19,15,8,0,3
Cn1ccc2ncnc(Oc3ccc(NC(=O)Nc4cccc(C(F)(F)F)c4)c(Cl)c3)c21,4,0,0,7,0,6,0,0,0,0
COc1cc(Nc2nccc(N3CCC(NC(=O)c4cccc(C#N)c4)C3)n2)cc(OC)c1OC (stereo not shown) [GSK1379751],3,0,0,0,17,0,0,3,3,0
OCCn1cc(-c2cnc3nnn(Cc4ccc5ncccc5c4)c3n2)cn1,0,0,0,0,0,0,0,0,0,11
NC(=O)Nc1sc(-c2ccc(F)cc2)cc1C(N)=O [GW789449],12,0,0,2,0,0,12,7,15,0
C[C@@H]1CNc2c(sc3ccc4nc(-c5ccc(O)cc5)ccc4c23)C(=O)N1,16,35,36,32,23,30,40,58,0,0
Cc1ccc(C(=O)Nc2ccc(Oc3ccc4nc(NC(=O)C5CC5)cn4c3)c(F)c2)c(=O)n1-c1ccccc1,0,0,0,0,3,10,11,10,12,0
COc1cccc(OC)c1C(=O)Nc1cccc(-c2nn3ccccc3c2-c2ccnc(Nc3cccc(F)c3)n2)c1 [GSK361065],19,27,6,0,0,0,4,0,15,0
Cc1ccc2c(-c3ccnc(Nc4ccc(C(F)(F)F)cc4)n3)cnn2n1 [GW819776],0,0,0,0,0,0,19,0,21,0
CC(=O)c1c(-c2ccncc2)[nH]c(-c2ccncc2)c1C [GW493036],26,0,0,0,0,0,0,0,25,0
O=C(NCC1CC1)c1ccc(-c2cc(C(=O)NC3CC3)ccc2F)cc1 [GW810445],0,0,0,0,0,0,0,0,41,0
N#Cc1cccc(C(=O)NC2CCN(c3ccnc(Nc4ccc(F)cc4)n3)C2)c1 (stereo not shown) [GSK1379708],9,0,0,0,0,0,0,0,15,0
O=C(NOCC1CC1)c1cc(Br)c(F)c(F)c1Nc1ccc(I)cc1Cl,0,0,0,0,0,0,0,0,0,0
CCCC(=O)Nc1n[nH]c2ncccc12 [SB-601436],0,13,0,0,0,0,0,0,0,0
COc1cc2c(Nc3ccc(NC(=O)c4ccccc4)cc3)ncnc2cc1OCCCN1CCOCC1 [GSK301329],40,0,0,0,1,0,0,0,17,0
